Where a name gives a salt, the structure may show the parent alone. ± gives the uncertainty stated by the source.
The compounds below were run on THP-1 (assay: CD86 surface expression induction over DMSO control (% over DMSO); higher = stronger dendritic cell activation). Conditions: exposure time: 24 h.
Method: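 hCLAT-like CD54 and CD86 surface expression on THP1 cells after 24 h exposure at a single concentration (highest non-cytotoxic concentration, or 100-200 µM if not cytotoxic). Flow cytometry (iQue) was run on 5,000 live cells.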

**Q.** `CC(C)CCCCCCCOC(=O)c1ccc(C(=O)OCCCCCCCC(C)C)c(C(=O)OCCCCCCCC(C)C)c1` [Triisodecyl trimellitate] (163 µM) was tested. Which “CD86 surface expression induction” value did it give?
**A.** -10.7 ± 1.8

**Q.** Which “CD86 surface expression induction” value does the source give for `Cc1occc1S` [2-Methyl-3-furanthiol] (200 µM) here?
**A.** 33 ± 9.3

**Q.** `CC(=O)C1(C)CC2=C(CCCC2(C)C)CC1C` (stereo not drawn) (100 µM) was tested. Which “CD86 surface expression induction” value did it give?
**A.** 9.62 ± 13

**Q.** With `CCOc1ccc2nc3cc(N)ccc3c(N)c2c1` [Ethacridine lactate monohydrate] (200 µM) as the compound, how does the “CD86 surface expression induction” value read?
**A.** 42.2 ± 53

**Q.** For `CCOc1ccc2nc(S(N)(=O)=O)sc2c1` [Ethoxzolamide] (200 µM), which “CD86 surface expression induction” value is on record?
**A.** -1.83 ± 4.6

**Q.** With `C/C=C/C=C/CCCCCCCO` [Codlelure] (200 µM) as the compound, how does the “CD86 surface expression induction” value read?
**A.** -13 ± 6

**Q.** How did the “CD86 surface expression induction” value turn out when `O=C(O)CCCCCCCCC(=O)O` [Decanedioic acid] (200 µM) was run?
**A.** -3.64 ± 3

**Q.** For `O=C(Nc1ncc([N+](=O)[O-])s1)c1cccs1` [Tenonitrozole] (10 µM), which “CD86 surface expression induction” value is on record?
**A.** -9.19 ± 11

**Q.** How did the “CD86 surface expression induction” value turn out when `CCCCCOc1ccccc1/C(=C\SC)n1ccnc1` [Neticonazole] (100 µM) was run?
**A.** 38.9 ± 22

**Q.** `C=CC(=O)OCCCCCCOC(=O)C=C` [1,6-Hexanediol diacrylate] (100 µM) was tested. Which “CD86 surface expression induction” value did it give?
**A.** 24.1 ± 16

**Q.** Which “CD86 surface expression induction” value does the source give for `CC(C)(C)c1ccc(C(=O)CCCCl)cc1` [4'-Tert-butyl-4-chlorobutyrophenone] (100 µM) here?
**A.** -2.04 ± 0.44

**Q.** For `Sc1nc2ccccc2s1` [2-Mercaptobenzothiazole] (100 µM), which “CD86 surface expression induction” value is on record?
**A.** -1.26 ± 3.2

**Q.** `O=C(CS)Nc1ccccc1` [Thioglycolic acid anilide] (300 µM) was tested. Which “CD86 surface expression induction” value did it give?
**A.** 34.4 ± 2

**Q.** `C=CCOC(Cn1ccnc1)c1ccc(Cl)cc1Cl` (stereo not drawn) [Imazalil sulfate] (100 µM) was tested. Which “CD86 surface expression induction” value did it give?
**A.** 16.4 ± 4.3

**Q.** How did the “CD86 surface expression induction” value turn out when `C=CC(C)(CCC=C(C)C)OC(=O)CC(C)C` (stereo not drawn) [Linalyl isovalerate] (200 µM) was run?
**A.** 4.35 ± 0.78

**Q.** Which “CD86 surface expression induction” value does the source give for `O=C(Nc1ccccc1)c1cc([N+](=O)[O-])ccc1Cl` [2-Chloro-5-nitro-N-phenylbenzamide] (200 µM) here?
**A.** 31.1 ± 7.1

**Q.** `Nc1ccc(Nc2ccccc2)cc1` [N-Phenyl-1,4-benzenediamine] (200 µM) was tested. Which “CD86 surface expression induction” value did it give?
**A.** 44.2 ± 39

**Q.** How did the “CD86 surface expression induction” value turn out when `C=CC(=O)OCCn1c(=O)n(CCOC(=O)C=C)c(=O)n(CCOC(=O)C=C)c1=O` (10 µM) was run?
**A.** 14.2 ± 10

**Q.** For `O=C(N/N=C/c1ccccc1O)c1ccncc1` [Salinazid] (10 µM), which “CD86 surface expression induction” value is on record?
**A.** 7.77 ± 2.8

**Q.** For `O=C(O)c1cn(C2CC2)c2cc(N3CCNCC3)c(F)cc2c1=O` [Ciprofloxacin] (100 µM), which “CD86 surface expression induction” value is on record?
**A.** -5.55 ± 6.9

**Q.** For `CCN(CC)CCSC(=O)C(c1ccccc1)c1ccccc1` [Thiphenamil] (200 µM), which “CD86 surface expression induction” value is on record?
**A.** 107 ± 65

**Q.** With `Cc1c(C)n(CCN(C)C)c2ccc(C(=O)OCCN(C)C)cc12` [Amindocate] (100 µM) as the compound, how does the “CD86 surface expression induction” value read?
**A.** 1.11 ± 2.2

**Q.** With `Nc1ccc(/N=N/c2ccccc2)c(N)n1` [Phenazopyridine hydrochloride] (100 µM) as the compound, how does the “CD86 surface expression induction” value read?
**A.** -8.42 ± 5.7

**Q.** `COc1cc(Nc2c(C#N)cnc3cc(OCCCN4CCN(C)CC4)c(OC)cc23)c(Cl)cc1Cl` [Bosutinib] (100 µM) was tested. Which “CD86 surface expression induction” value did it give?
**A.** 5.12 ± 41

**Q.** For `CCCOc1ccc2[nH]c(NC(=O)OC)nc2c1` [Oxibendazole] (100 µM), which “CD86 surface expression induction” value is on record?
**A.** -3.54 ± 40

**Q.** How did the “CD86 surface expression induction” value turn out when `CC(C)C[C@H](NC(=O)[C@H](Cc1ccccc1)NC(=O)c1cnccn1)B(O)O` [Bortezomib] (10 µM) was run?
**A.** 107 ± 8.1

**Q.** Which “CD86 surface expression induction” value does the source give for `CC(C(=O)O)c1ccc(/C=C2\CCCCC2=O)cc1` (stereo not drawn) [Pelubiprofen] (100 µM) here?
**A.** -4.77 ± 4.1

**Q.** For `O=c1cc(-c2ccccc2)oc2ccccc12` [Flavone] (200 µM), which “CD86 surface expression induction” value is on record?
**A.** 16.4 ± 4.7

From the supplement of paper PMC10933113
